Measured values: PubChem BioAssay (NCATS)
Records with an inconclusive call do not appear. A number with no mark means an inactive call. Calls of active or inactive are those of the source. Calls follow the shape of the dose curve; as a rule, active = well fitted inhibition curve with a large enough effect; inconclusive = small, poorly fitted or top-dose-only effect; inactive = no such curve, though single readings can be large or run the other way.

The molecules below were run against Retinaldehyde dehydrogenase 3 (Homo sapiens) (UniProt P47895) (assay: qHTS for Inhibitors of the Aldehyde Dehydrogenase Family (ALDH1A3) Confirmatory screens (AID 2061311; also: nearly all actives have a fitted effect of over 60% in size; also: potency is read from the fitted curve at half-maximal effect)). Conditions: ALDH inhibition qHTS; series mostly up to 46 µM; activity change, negative = inhibition: at the top concentration.
% is scaled to controls: 0 for no effect and ±100 for the full control effect.

Compound | Potency | activity change, negative = inhibition
O=[N+]([O-])/C=C/c1ccc2c(c1)OCO2 | 15.8 µM (active) | –
CC1=C(C)C(=O)C(CC[C@](C)(O)CCC[C@H](C)CCC[C@H](C)CCCC(C)C)=C(C)C1=O | 10.1 µM (active) | –
CCCn1c(C)c(C(=O)c2ccc3ccccc3c2)c2ccccc21 | – | -8.69%

These molecules were tested against Retinaldehyde dehydrogenase 3 (Homo sapiens) (UniProt P47895) (assay: qHTS for Inhibitors of the Aldehyde Dehydrogenase Family (ALDH1A3) Validation screen (AID 2061312; also: nearly all actives have a fitted effect of over 45% in size)). Conditions: ALDH1A3 enzyme inhibition qHTS validation, fluorescence; series mostly up to 42.4 µM; activity change, negative = inhibition: at the top concentration.

Compound | activity change, negative = inhibition
NC(=O)c1ncn2c1CN=C(c1ccccc1Br)c1cc(F)ccc1-2 | 24.3% [at 84.7 µM]
O=C1CN=C(c2ccccc2Cl)c2cc(Br)ccc2N1 | 11.9% [at 84.7 µM]
C/C(=C\c1csc(C)n1)[C@@H]1C[C@@H]2O[C@@H]2CCC[C@H](C)[C@H](O)[C@@H](C)C(=O)C(C)(C)[C@@H](O)CC(=O)O1 | -20.1% [at 84.7 µM]
COc1ccc(C(C)(C)C)cc1CN[C@H]1C2CCN(CC2)[C@H]1C(c1ccccc1)c1ccccc1 | 186% [at 84.7 µM]
O=[N+]([O-])/C=C/c1ccc2c(c1)OCO2 | 14.6%
COC1(C[S@@](=O)c2ccccc2)CCN(CCc2c[nH]c3ccc(F)cc23)CC1 | 148% [at 84.7 µM]
COc1ccccc1CN[C@H]1C2CCN(CC2)[C@H]1C(c1ccccc1)c1ccccc1 | 77.9% [at 84.7 µM]
CC1=C2C[C@H]3[C@@H](CC=C4C[C@@H](O)CC[C@@]43C)[C@@H]2CC[C@]12O[C@@H]1C[C@H](C)CN[C@H]1[C@H]2C | 33.7% [at 84.7 µM]
C[C@@H](CN1CCC2(CC1)C(=O)NCN2c1cccc(F)c1)NC(=O)c1ccc(Br)cc1 | 41.2% [at 84.7 µM]
CCCCCCn1c(=O)c(C(=O)Nc2ccc(C(=O)OCCC)cc2)c(O)c2ccccc21 | -1.5% [at 20.1 µM]
